# Screening results (PubChem BioAssay)
# Shown are actives, neighbours in structure and some others; about 10% of the full set was active somewhere.
# GPT2 inh – GPT2 alanine aminotransferase inhibition; Recombinant GPT2, coupled pyruvate oxidase/HRP Amplex Red fluorescence; Potency, µM (series often up to 57.7 µM), for the others: top-dose activity change, negative = inhibition, hits mostly inhibitors; 100,000 tested, 0.25% active; also: % is scaled to controls: 0 for no effect and ±100 for the full control effect; nearly all actives have a fitted effect of over 60% in size
# Target sequence (Q8TD30 whole entry, looked up): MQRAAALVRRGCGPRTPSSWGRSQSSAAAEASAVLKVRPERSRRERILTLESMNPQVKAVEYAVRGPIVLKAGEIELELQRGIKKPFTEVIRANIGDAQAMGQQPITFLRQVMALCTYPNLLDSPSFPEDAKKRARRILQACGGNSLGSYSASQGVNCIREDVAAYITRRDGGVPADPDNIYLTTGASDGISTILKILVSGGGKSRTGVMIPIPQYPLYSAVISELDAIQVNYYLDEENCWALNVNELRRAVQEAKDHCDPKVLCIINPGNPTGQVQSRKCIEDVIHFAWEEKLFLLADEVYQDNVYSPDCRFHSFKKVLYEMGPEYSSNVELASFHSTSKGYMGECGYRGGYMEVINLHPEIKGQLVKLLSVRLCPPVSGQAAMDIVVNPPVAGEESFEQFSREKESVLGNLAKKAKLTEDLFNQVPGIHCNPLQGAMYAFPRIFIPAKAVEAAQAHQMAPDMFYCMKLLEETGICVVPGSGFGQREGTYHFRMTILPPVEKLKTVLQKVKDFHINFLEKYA
#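 Recombinant GPT2 (10ng/uL) with 250uM a-KG and 2mM L-alanine, 30 min at room temperature, in HEPES pH 7.5 buffer. Pyruvate detected by pyruvate oxidase/HRP/Amplex Red fluorescence after 30 min in the dark; AOA (50uM) as positive control.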
# FLuc inh-1 – blocks purified firefly luciferase enzyme activity. P08659. purified P. pyralis luciferase, luminescence, biochemical. Potency, µM (top dose mostly 115 µM), actives largely listed as inhibitors. 76,000 tested, 2.5% active; also: % is scaled to controls: 0 for no effect and ±100 for the full control effect; nearly all actives have a fitted effect of over 65% in size
#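 Biochemical qHTS: compound (6-point titration) added to 10uM D-luciferin plus 10uM ATP in Tris acetate pH 7.5 buffer with Mg, Tween-20 and BSA, then purified enzyme at 10nM; light output imaged.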
# 3T3 cytotox – cytotoxic compounds in NIH 3T3 cells. NIH 3T3 viability, CellTiter-Glo ATP luminescence, 48-72 h. Potency, µM (titrated, usually from 96.7 µM), for inactives: top-dose activity change, negative = cytotoxicity, usual class: inhibitors. 94,000 tested, 4.3% active. AID 1345082; also: % is scaled to controls: 0 for no effect and ±100 for the full control effect; nearly all actives have a fitted effect of over 55% in size
#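 Viability of NIH 3T3 cells after 48 or 72 hr compound treatment at 37 °C was assessed by CellTiter-Glo, with luminescence imaged following a 10 min room-temperature step.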
# hNpr1 antagonist – antagonists of human natriuretic peptide receptor Npr1; P16066; HEK293 hNpr1 GloSensor cGMP, ANP-stimulated luminescence; Potency, µM (series often up to 46.3 µM), without a hit: at the top dose activity change, negative = inhibition, hits mostly inhibitors; 76,000 tested, 1.6% active; AID 1347048; calls by dose curve; also: % is scaled to controls: 0 for no effect and ±100 for the full control effect; nearly all actives have a fitted effect of over 60% in size
#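 HEK293 cells stably expressing human Npr1 and cGMP GloSensor pGS-40F, loaded 2 h with 2% GloSensor reagent, given compound 30 min at room temperature. Luminescence read before and 20 min after 0.1 nM hNppA.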
# HEK cytotox – HEK 293 cell cytotoxicity | HEK 293 viability, ATP luminescence (CellTiter-Glo), 48-72 h | Potency, µM (series often up to 115 µM), inactives show at the top dose activity change, negative = cytotoxicity, usual class: inhibitors | 94,000 tested, 6.6% active | AID 1345083; also: % is scaled to controls: 0 for no effect and ±100 for the full control effect; nearly all actives have a fitted effect of over 60% in size
#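 HEK 293 cells at 250 cells/well were exposed to compounds by pintool transfer for 48 or 72 hr at 37 degree Celsius, 5% CO2. Viability was read as ATP-coupled luminescence with CellTiter-Glo after 10 min at room temperature.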
# FLuc SDR no ATP – binders stabilizing firefly luciferase, without ATP; 1,300 tested, 7.8% active; AID 1963318; Potency, µM (doses to about 32.7 µM), for inactives: at the top dose activation (signal gain), actives largely listed as activators; Purified FLuc-C-HiBiT, Nano-Glo HiBiT luminescence, no ATP; shares compounds with FLuc inh-1; also: nearly all actives have a fitted effect of over 55% in size
# FLuc SDR ATP – stabilizes firefly luciferase with ATP present. 1,300 tested, 8.7% active. purified FLuc-C-HiBiT + ATP, HiBiT complementation luminescence. shares compounds with FLuc inh-1. AID 1963319. Potency, µM (highest dose often 32.7 µM), for the others: at the highest dose activation (gain of signal), most hits filed as activators;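 also: signal reports ligand binding via conformational change of the enzyme rather than luciferase catalysis; % of control where 0% means no effect; nearly all actives have a fitted effect of over 55% in size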
# FLuc inh-2 – inhibitors of firefly luciferase enzymatic activity | shares compounds with FLuc inh-1 | 1,300 tested, 42% active | AID 1963320 | purified FLuc-C-HiBiT enzyme, luciferin luminescence | Potency, µM (titrated, usually from 32.7 µM), without a hit: at the top dose activity change, negative = inhibition, usual class: inhibitors; also: % is scaled to controls: 0 for no effect and ±100 for the full control effect; nearly all actives have a fitted effect of over 70% in size
# * = called active by the depositor; i = inactive; ? = inconclusive; . = no result shown; [ ] = another dose, or the depositor's remark. Unless noted, calls follow the shape of the dose curve; as a rule, active = well fitted curve in the direction sought with a large enough effect; inconclusive = small, poorly fitted or top-dose-only effect, or another doubt; inactive = no such curve, though single readings can be large; an effect the other way counts as inactive or inconclusive. Potency is read from the fitted curve at half-maximal effect.
SMILES,GPT2 inh,FLuc inh-1,3T3 cytotox,hNpr1 antagonist,HEK cytotox,FLuc SDR no ATP,FLuc SDR ATP,FLuc inh-2
O=C([C@@H]1C[C@@H](O)[C@H](O)[C@@H]2NC(=S)N(c3ccc4c(c3)OCO4)[C@@H]21)N1CCOCC1,4%[88.5 µM],5µM*,i,-12%[70.6 µM],i,12%[49.3 µM],?,?
Cc1cnc(NC(=O)c2ccc3c(c2)OCCN(CCC(C)C)C3)s1,-3%[88.5 µM],?,?,-23%[70.6 µM],?,.,.,.
CC(C)(C)C1CCC2(CC1)NC(=O)N(CC(=O)NCc1ccc3c(c1)OCO3)C2=O (centres undefined),-10%,i,?,0%,-10%,.,.,.
Cc1nnc(-c2cc(-c3ccccc3Oc3ccccc3)ccn2)n1CCN1CCOCC1,?,i,?,5%,?,.,.,.
CCc1cc(=O)n(CC(=O)Nc2ccccc2C)c(-c2ccccc2)n1,i,i,-25%,0%,-33%,.,.,.
COCC(=O)NC1CCN(c2ccc3nnc(C4CC4)n3n2)CC1,.,.,-3%[138 µM],.,3%[172 µM],.,.,.
COCC(=O)N1CCC(c2noc(COc3ccc(F)cc3)n2)CC1,i,.,-12%,.,-13%,.,.,.
CSc1ccc(-c2ccc3c(c2)C(=O)N2CC[C@H](NC(=O)c4cccs4)[C@H]2C(=O)N3)cc1,i,6.3µM*,-20%,-15%,-15%,17%,12%,?
O=C(NC1CC1)c1nc2sccn2c1-c1ccccc1,i,.,-6%[138 µM],.,1%[172 µM],.,.,.
O=C(c1cccnc1)N1CCCN(c2ccc3nnc(-c4ccccc4)n3n2)CC1,.,.,-27%,.,-24%,.,.,.
O=C(C1CCCC1)N1Cc2ccccc2CC2(CCN(CC3CCNC3)C2)C1 (centres undefined),i,.,?,.,?,.,.,.
COC(=O)c1ccc(NC(=O)N2CCC3(CC2)CC(N2CCCC2)CCO3)cc1 (centres undefined),i,i,-1%,26%,7%,.,.,.
Fc1ccc(CNC[C@H]2Cn3cc(-c4ccccc4)nc3CO2)cc1,i,i,?,-10%[70.6 µM],?,.,.,.
O=C(CCCS(=O)(=O)c1ccc(Cl)cc1)Nc1ccc(O)c(-c2nc3ccccc3s2)c1,.,.,.,.,.,17%,10%,0%
COc1ccc(C(=O)N2CCCn3nc(C)c(-c4ccccc4Oc4ccccc4)c32)cn1,1%[88.5 µM],i,?,-24%[70.6 µM],?,.,.,.
CCC(CC)N1CC[C@H](CO)[C@H](NC(=O)c2ccccc2)C1,i,i,-7%,4%,-15%,.,.,.
COc1cccc(C(=O)Nc2ccc(-c3nc4ccc(C)cc4s3)cc2)c1OC,.,.,.,.,.,15%,10%,-4%
Cc1cn2nc(C(=O)Nc3ccc(N(C)C)cc3)cc2c(N2CCCC2)n1,?,5µM*,?,10%,?,13%,13%,?
O=C(c1ccoc1)N1CCCN(c2cc(-c3ccc(Cl)cc3)[nH]n2)CC1,-1%,i,?,-11%,?,.,.,.
COc1ccc(Nc2cccc(CN3CCCC(C)(NC(C)=O)C3)c2)cc1 (centres undefined),?,i,-48%[138 µM],-18%[70.6 µM],?,.,.,.
O=C(NCC1CCCCC1)c1nc2sccn2c1-c1cccnc1,i,.,?,.,-30%,.,.,.
OCc1cn(CC2CCN(c3ncnc4nc[nH]c34)CC2)nn1,i,i,i,3%,-4%,9%,8%,-2%
Fc1ccc(Cc2cn3cc(-c4ccc(Cl)cc4)nc3s2)cc1,.,.,.,.,.,16%,14%,?
O=C(NCc1ccc2c(c1)OCO2)C1CCN(C(=O)c2ncn3c2COC(c2ccccc2)C3)CC1 (centres undefined),4%,7.9µM*,i,-24%,14%,16%,?,7µM*
CN(c1ccc(NC(=O)Nc2ccc(OC(F)(F)F)cc2)cc1)c1ccnc(Nc2cccc(S(N)(=O)=O)c2)n1,.,.,.,.,.,16%,9%,2%
SMILES,GPT2 inh,FLuc inh-1,3T3 cytotox,hNpr1 antagonist,HEK cytotox,FLuc SDR no ATP,FLuc SDR ATP,FLuc inh-2
O=C(NCC1CC1)c1ccc2nnc(Cc3ccco3)n2c1,i,.,-32%[138 µM],.,5%[172 µM],.,.,.
CCNC(=O)N1CCOc2ccc(CN3CCOCC3)cc2C1,i,i,-14%,1%,-3%,.,.,.
COc1ccccc1NC(=O)N1CCc2cc(OC)c(OC)cc2C1CNC(=O)NC(C)(C)C (centres undefined),4%,i,5%,4%,?,.,.,.
O=C(CCC1CCN(C(=O)c2ccccc2)CC1)N1CCC(Cc2ccccc2)CC1,-5%,i,?,-28%,?,.,.,.
O=C(NCc1ccco1)c1cccc2c1CCN2C(=O)Nc1ccc(F)cc1,-11%,2.2µM*,?,?,?,?,1.8µM*,1.1µM*
C=CCNC(=O)N1C[C@@H](C(=O)OCC)[C@@H]2Oc3c(C)cccc3[C@@H]21,.,.,?,.,-10%,.,.,.
Cc1cn2nc(C(=O)Nc3ccc4c(c3)OCCO4)cc2c(N(C)Cc2ccccc2)n1,i,10µM*,?,-1%,-24%,24%,20%,?
Cc1cccc(OCCn2nnc3sc4c(c3c2=O)CCCC4)c1,.,.,.,.,.,7%,5%,?
Cc1ccc(Cl)cc1-n1nnc(-c2nsc(NC(=O)c3ccccc3Cl)n2)c1C,.,.,.,.,.,11%,9%,-6%
O=C(Nc1ccc2c(c1)OCO2)c1cccc2c1CCN2C(=O)Nc1ccc(F)cc1,i,0.71µM*,-28%,7.1µM*,?,13%,0.25µM*,0.2µM*
O=C(NCCc1ccccc1Cl)c1ccc2c(c1)nc1n2CCOC1,.,.,.,.,.,?,?,7µM*
Cc1ccc(NC(=O)N2CCC(CCNC(=O)C3CC3)CC2)cc1F,i,11µM*,-17%,-14%,-12%,?,?,?
COc1ccccc1-n1c(=O)c(C(=O)N2CCN(C(=O)c3ccccc3Cl)CC2)nc2cccnc21,-18%,.,-30%,.,-10%,.,.,.
CNC(=O)c1cc(C)nc2onc(C3CCCN(C(C)=O)C3)c12 (centres undefined),.,.,-1%[138 µM],.,i,.,.,.
O=C(Nc1ccc(Cl)cc1)N1CCC(c2nn(-c3ccccn3)c(=O)[nH]2)CC1,i,.,-18%,.,-3%,.,.,.
O=C(Nc1ccc(-c2nc3ccccc3s2)c(O)c1)c1ccccc1,.,.,.,.,.,14%,11%,-2%
Cc1cccc(-c2noc([C@@H]3C[C@@H](O)CN3C3CCOCC3)n2)c1,i,25µM*,-29%[174 µM],-6%[70.6 µM],?,.,.,.
